Compounds with a hit are over-represented: about 6% of the library has one in this group of screens.
Sfp inh: Sfp phosphopantetheinyl transferase inhibition. Biochemical Sfp PPTase activity, qHTS. Potency, µM, for inactives: largest response in the series, negative = inhibition, hits mostly inhibitors. 3.5% of 310,000 active. AID 1490;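 further: the enzyme is Sfp with the accession as filed and its product quenches rhodamine fluorescence; 0% = enzyme reaction without inhibitor and -100% = no enzyme wells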
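After 15 min at room temperature with compound, 15 nM Sfp received 5 uM rhodamine-CoA plus 12.5 uM BHQ-2-ybbR (50 mM Hepes pH 7.6, 10 mM MgCl2). Rate came from the fluorescence difference over 30 min, ex 525/em 598 nm.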
Tau fluor cs: counter-screen for tau fibril formation inhibitors; Potency, µM (titrated, usually from 57.7 µM), without a hit: at the top dose activity change, negative = decrease; AID 1463; 0.93% of 280,000 active; tau K18 P301L Alexa594 fluorescence, heparin fibrillization; further: nearly all actives have a fitted effect of over 55% in size
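Human K18 P301L tau (15 uM unlabeled plus 0.24 uM Alexa 594-labeled, final) in 100 mM sodium acetate pH 7 was mixed with compound and 20 uM heparin and incubated 6 hr at 37 C.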
Tau fibril FP: blocks human tau fibril formation measured by polarization; P10636; Potency, µM (top dose mostly 57.7 µM), inactives show top-dose activity, negative = inhibition, actives largely listed as inhibitors; 0.39% of 280,000 active; K18 P301L tau heparin fibrillization, Alexa594 FP, 6 h; AID 1468; further: nearly all actives have a fitted effect of over 55% in size
Target sequence (P10636 561-689 P618L limits assumed): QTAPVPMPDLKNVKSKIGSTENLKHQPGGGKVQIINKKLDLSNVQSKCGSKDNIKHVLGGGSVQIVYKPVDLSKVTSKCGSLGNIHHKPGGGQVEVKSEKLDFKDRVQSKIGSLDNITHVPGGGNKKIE
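Human tau K18 […] P301L fragment, 15 uM unlabeled plus 0.24 uM Alexa 594-labeled tau (final), with compound and 20 uM heparin in 100 mM sodium acetate pH 7; 6 hr at 37 C, then Alexa 594 FP read.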
PLK1 PBD inh: PLK1 (human) polo-box domain binding inhibition; Potency, µM, inactives show max response, negative = inhibition, usual class: inhibitors; P53350; 2.8% of 360,000 active; Plk1 PBD binding of FITC phosphopeptide, fluorescence polarization; further: series mostly up to about 57 µM; nearly all actives have a fitted effect of over 65% in size
Tau fibril ThT: tau fibrillization inhibition (ThT binding) | P10636 | recombinant tau K18 P301L (four-repeat tau fragment), heparin-induced fibrillization, ThT fluorescence | Potency, µM (highest dose often 57.4 µM), without a hit: top-dose activity, negative = inhibition, most hits filed as inhibitors | 2.1% of 270,000 active | AID 1460; further: nearly all actives have a fitted effect of over 55% in size
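Aggregation was driven by heparin (20 uM final) acting on recombinant tau […] bearing P301L in 100 mM sodium acetate pH 7; fibrils were detected with Thioflavin T.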
VDR inhibitor: vitamin D3 receptor (human) inhibition; P11473; 0.93% of 400,000 active; Potency, µM, for inactives: max response, negative = inhibition, most hits filed as inhibitors; VDR-SRC2-3 peptide fluorescence polarization, 2 h; AID 504847
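Inhibition of the VDR/SRC2-3 peptide interaction is quantified by fluorescence polarization. Compounds (23 nl, pintool) incubate with the reagents for 2 hours at ambient room temperature.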
Active calls of the source: *; [ ] = another dose, or the depositor's remark. The call rests on the fitted dose curve; in most records, active means well fitted curve in the direction sought with a large enough effect; inconclusive means small, poorly fitted or top-dose-only effect, or another doubt; inactive means no such curve, though single readings can be large; an effect the other way counts as inactive or inconclusive. Unless noted, on the % scale 0 is the no-effect control and ±100 the full control effect; potency means the concentration at half of the fitted maximal effect.

Results for Cc1c(Cl)cccc1N1CC(C)(C)C1=O ?
Sfp inh: 15%; Tau fluor cs: 4%; Tau fibril FP: 5%; PLK1 PBD inh: 27µM*; Tau fibril ThT: 2%; VDR inhibitor: -14%

What do the screens show for `O=c1c(-c2ccccc2)nc2cnc(Oc3ccccc3)nc2n1Cc1cccs1`?
Sfp inh: 16%; VDR inhibitor: -4%

How did Cn1c(CCc2nc3ccccc3[nH]2)nnc1SCC#N do in these assays?
Sfp inh: -11%; Tau fluor cs: -18%; Tau fibril FP: -9%[2.34 µM]; PLK1 PBD inh: 19µM*; Tau fibril ThT: -6%; VDR inhibitor: -19%

Results for CCOc1ccc(N=C(NN)c2ccc3ccccc3n2)cc1 ?
Sfp inh: 14µM*; Tau fluor cs: inconclusive; Tau fibril FP: -11%; PLK1 PBD inh: inconclusive; Tau fibril ThT: 10µM*; VDR inhibitor: 5%

What do the screens show for `COc1ccc(CCn2c(C)c(C(C)=O)c3cc(OC(=O)c4ccco4)ccc32)cc1OC`?
Sfp inh: -12%; Tau fluor cs: -26%; Tau fibril FP: 1%; PLK1 PBD inh: 24µM*; Tau fibril ThT: inconclusive; VDR inhibitor: 4%

Results for CCc1cccc(NC(=O)CCS(=O)(=O)c2ccc(Br)cc2)c1 ?
Sfp inh: -2%; PLK1 PBD inh: 13µM*; VDR inhibitor: 79µM*

Results for COc1cc2c(cc1OC)C1O[C@](c3ccsc3)(C2)Oc2c1c(=O)oc1ccc(F)cc21 ?
Sfp inh: -16%

What do the screens show for `COc1ccc2nc(/N=C/c3c(C)[nH]n(-c4ccc(C)cc4)c3=O)sc2c1`?
Sfp inh: -1%; Tau fluor cs: inconclusive; Tau fibril FP: -19%; PLK1 PBD inh: -14%; Tau fibril ThT: 18µM*; VDR inhibitor: -28%

What do the screens show for `O=C1CCCc2c1cc(C(=O)NCc1ccco1)c(=O)n2-c1ccc(Cl)cc1`?
Sfp inh: 56µM*; Tau fluor cs: 8%; Tau fibril FP: 0%; PLK1 PBD inh: -3%; Tau fibril ThT: -1%; VDR inhibitor: -14%

What do the screens show for `COc1cccc(NS(=O)(=O)c2ccc(S(=O)(=O)N3CCCC3)cc2)c1`?
PLK1 PBD inh: -5%; VDR inhibitor: -8%

What do the screens show for `CN1C(=O)NC(c2ccc(O)cc2)C2=C1CN(c1ccccc1)C2=O` (stereo not given)?
Sfp inh: 7%; Tau fluor cs: 1%; Tau fibril FP: 0%; PLK1 PBD inh: 24µM*; VDR inhibitor: inconclusive

What do the screens show for `CCOC(=O)c1c(NC(=O)c2cc(=O)c3c(C)cc(C)cc3o2)sc2c1CCC2`?
Tau fluor cs: -2%; Tau fibril FP: 0%; Tau fibril ThT: -8%; VDR inhibitor: 6%

How did Cc1c(C)n(Cc2ccccc2)c2ncnc(NN)c12 do in these assays?
Sfp inh: 56µM*; PLK1 PBD inh: 0%; VDR inhibitor: 97%

Results for COc1ccc(/C=C2\C(=N)N3N=C(CC(=O)N4CCOCC4)SC3=NC2=O)cc1 ?
Sfp inh: 9%; PLK1 PBD inh: -9%; VDR inhibitor: -4%

Results for CC(=O)Nc1ccc2cnn(C(C)=O)c2c1 ?
PLK1 PBD inh: 3%

How did COC(=O)C[C@@H]1CC[C@H](NC(=O)Nc2ccc(OC)cc2)[C@@H](CO)O1 do in these assays?
PLK1 PBD inh: -5%

Results for Cc1ccc(N2C(=O)C(Cl)=C(N3CCN(C)CC3)C2=O)c(C)c1 ?
Sfp inh: 9%; Tau fluor cs: inconclusive; Tau fibril FP: 25µM*; PLK1 PBD inh: -29%; Tau fibril ThT: 14µM*; VDR inhibitor: inconclusive

What do the screens show for `CCCOc1ccc(CNC(=O)C2CCCN(c3nc4c(C)cc(C)cc4s3)C2)cc1` (stereo not given)?
Tau fluor cs: -17%; Tau fibril FP: 1%; Tau fibril ThT: -13%; VDR inhibitor: -1%
